Laboratory results published in PubChem BioAssay (NCATS).
“And” between values parts separate entries of the source, which are not always exact repeats. Identical values can stand only once. Records with an inconclusive call do not appear. Where a call stands in place of a potency, no number is given. The source made the active and inactive calls. Unless noted, the call rests on the fitted dose curve; in most records, active means well fitted curve in the direction sought with a large enough effect; inconclusive means small, poorly fitted or top-dose-only effect, or another doubt; inactive means no such curve, though single readings can be large; an effect the other way counts as inactive or inconclusive.

How the values were obtained:
[1] = target: Thyrotropin-releasing hormone receptor (Homo sapiens) (UniProt P34981); experiment: qHTS for Small Molecule Agonists and Allosteric Enhancers of Human TRH Receptor: Validation Screen for Agonists (AID 493127;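 active means calcium activation more than 3 SD above the typical response in the agonist read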); conditions: TRH receptor agonist cell assay; at 2 µM; stronger effect = higher value
Outline: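 TRHR cells loaded with fluo-8 calcium dye; FDSS kinetic fluorescence (Ex 480/Em 530) read at 1 s/cycle after 23 nL compound addition. Agonist-mode calcium response recorded before the 10 nM TRH (EC20) addition.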

[2] = target: Galactokinase (Homo sapiens) (UniProt P51570); experiment: qHTS Validation Assay for Inhibitors of Human Galactokinase (GALK) (AID 493189); conditions: purified human GALK enzyme activity, qHTS 7-point titration; series mostly up to 57.5 µM
Sequence of Galactokinase (Homo sapiens) (P51570 whole entry, looked up): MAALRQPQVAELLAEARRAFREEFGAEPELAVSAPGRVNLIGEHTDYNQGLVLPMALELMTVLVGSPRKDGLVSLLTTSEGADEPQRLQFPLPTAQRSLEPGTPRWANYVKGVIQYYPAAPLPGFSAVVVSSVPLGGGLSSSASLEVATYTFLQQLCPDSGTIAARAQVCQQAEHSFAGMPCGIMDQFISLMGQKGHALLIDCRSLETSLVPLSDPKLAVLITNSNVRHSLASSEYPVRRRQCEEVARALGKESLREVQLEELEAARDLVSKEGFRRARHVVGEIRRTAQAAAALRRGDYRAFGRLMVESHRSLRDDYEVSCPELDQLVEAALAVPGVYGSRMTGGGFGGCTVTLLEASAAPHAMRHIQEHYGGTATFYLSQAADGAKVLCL
Outline: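 GALK (5 nM) with 35 uM ATP and 100 uM galactose in HEPES pH 8.0 with MgCl2, NaCl, DTT and BSA. Reaction ran 1 h at room temperature. Residual ATP read by Kinase-Glo Plus luminescence.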

[3] = Validation screen for small molecules that induce DNA re-replication in SW480 colon adenocarcinoma cells (AID 504364); conditions: DNA re-replication phenotype (high-content imaging); series mostly up to 46.1 µM
Outline: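 SW480 cells (250/well) exposed 48 h at 37 C, 5% CO2, then Hoechst-stained 40 min. Nuclear DNA content imaged by fluorescence scanning (405 nm excitation, 500-530 nm emission); re-replication scored as increased nuclei with elevated intensity.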

[4] = target: Ubiquitin carboxyl-terminal hydrolase 1 (Homo sapiens) (UniProt O94782); experiment: Inhibitors of USP1/UAF1: Pilot qHTS (AID 504865); conditions: purified USP1/UAF1, Ub-rhodamine cleavage fluorescence; series mostly up to 114 µM; further: nearly all actives have a fitted effect of over 35% in size; further: potency means the concentration at half of the fitted maximal effect
Sequence of Ubiquitin carboxyl-terminal hydrolase 1 (Homo sapiens) (O94782 whole entry, looked up): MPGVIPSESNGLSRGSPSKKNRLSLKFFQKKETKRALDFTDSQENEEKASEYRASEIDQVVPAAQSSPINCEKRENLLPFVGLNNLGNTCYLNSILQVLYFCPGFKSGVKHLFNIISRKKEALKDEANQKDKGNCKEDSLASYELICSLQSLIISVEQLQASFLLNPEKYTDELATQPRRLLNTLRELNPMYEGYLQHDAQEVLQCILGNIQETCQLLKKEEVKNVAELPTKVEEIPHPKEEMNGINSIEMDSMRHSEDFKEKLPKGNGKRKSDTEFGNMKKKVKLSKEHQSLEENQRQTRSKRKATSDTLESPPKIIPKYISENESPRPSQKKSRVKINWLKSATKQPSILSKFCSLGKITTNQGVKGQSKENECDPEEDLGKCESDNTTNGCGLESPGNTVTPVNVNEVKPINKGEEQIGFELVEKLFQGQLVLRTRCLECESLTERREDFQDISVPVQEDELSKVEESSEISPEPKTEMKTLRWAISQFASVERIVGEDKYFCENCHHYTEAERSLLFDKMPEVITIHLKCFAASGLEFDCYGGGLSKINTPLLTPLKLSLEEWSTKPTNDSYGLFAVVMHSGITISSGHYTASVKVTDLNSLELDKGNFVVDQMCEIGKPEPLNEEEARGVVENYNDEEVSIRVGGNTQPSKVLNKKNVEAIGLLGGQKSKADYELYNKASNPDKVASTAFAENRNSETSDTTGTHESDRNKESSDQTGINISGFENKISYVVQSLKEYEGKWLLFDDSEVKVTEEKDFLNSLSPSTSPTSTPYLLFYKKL
Outline: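 USP1/UAF1 complex at 1 nM preincubated 15 min at room temperature with compound, then Ub-Rho substrate added at 150 nM final. Fluorescence (480/540 nm) read kinetically in 50 mM HEPES pH 7.8, 0.5 mM EDTA, 1 mM TCEP, 0.1 mg/ml BSA, 0.01% Tween-20.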

[5] = target: Estrogen receptor (Homo sapiens) (UniProt P03372); experiment: qHTS assay for small molecule antagonists of estrogen receptor alpha signaling (AID 588513; active means well fitted curve in the direction sought with a large enough effect in the signal ratio, with a control signal flat, not every such curve was filed as active; the % refers to the signal ratio); conditions: ER-alpha-UAS-bla HEK293, beta-lactamase ratio, antagonist mode; series mostly up to 76.9 µM
Sequence of Estrogen receptor (Homo sapiens) (P03372 whole entry, looked up): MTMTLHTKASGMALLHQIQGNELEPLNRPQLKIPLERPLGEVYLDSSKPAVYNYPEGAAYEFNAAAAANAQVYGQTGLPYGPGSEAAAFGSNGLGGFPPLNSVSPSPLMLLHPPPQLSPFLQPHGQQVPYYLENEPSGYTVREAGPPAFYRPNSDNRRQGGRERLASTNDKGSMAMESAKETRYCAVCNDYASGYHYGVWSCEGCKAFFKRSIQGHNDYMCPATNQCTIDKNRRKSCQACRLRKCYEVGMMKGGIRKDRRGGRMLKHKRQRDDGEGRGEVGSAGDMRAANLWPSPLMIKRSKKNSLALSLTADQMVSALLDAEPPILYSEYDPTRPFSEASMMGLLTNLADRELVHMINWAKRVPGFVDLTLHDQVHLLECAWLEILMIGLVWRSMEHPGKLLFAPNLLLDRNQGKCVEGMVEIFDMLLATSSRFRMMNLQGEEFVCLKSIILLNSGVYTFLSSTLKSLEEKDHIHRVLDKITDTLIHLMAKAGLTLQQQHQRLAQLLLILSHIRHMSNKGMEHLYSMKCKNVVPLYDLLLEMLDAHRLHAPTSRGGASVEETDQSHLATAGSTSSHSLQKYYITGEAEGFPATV
Outline: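 ER-alpha-UAS-bla GripTite HEK 293 cells in 2% charcoal/dextran-treated FBS medium; compounds titrated (1:2, duplicate), then stimulated with 0.5 nM 17-beta-estradiol for 18 h at 37C. CCF4 beta-lactamase fluorescence; Hill-fit IC50 and efficacy.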

[6] = target: Estrogen receptor (Homo sapiens) (UniProt P03372); experiment: qHTS assay for small molecule agonists of estrogen receptor alpha signaling (AID 588514; calls by dose curve; further: nearly all actives have a fitted effect of over 70% in size); conditions: ER-alpha-UAS-bla HEK293, beta-lactamase ratio, 18 h; series mostly up to 76.8 µM
Outline: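 ER-alpha-UAS-bla GripTite HEK293 cells, 5000/well in 2% charcoal/dextran-stripped FBS medium, treated with compound titrations 18 h at 37 C. CCF4 beta-lactamase read by fluorescence after 2 h RT; normalised to 20 nM 17-beta-estradiol (100%) and DMSO (0%), Hill fit for EC50 and efficacy.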

[7] = target: DNA dC->dU-editing enzyme APOBEC-3G (Homo sapiens) (UniProt Q9HC16); experiment: qHTS for inhibitors of Vif-A3G interactions: Validation (AID 588379); conditions: Vif-A3G protein interaction assay; series mostly up to 46.1 µM
Sequence of DNA dC->dU-editing enzyme APOBEC-3G (Homo sapiens) (Q9HC16 whole entry, looked up): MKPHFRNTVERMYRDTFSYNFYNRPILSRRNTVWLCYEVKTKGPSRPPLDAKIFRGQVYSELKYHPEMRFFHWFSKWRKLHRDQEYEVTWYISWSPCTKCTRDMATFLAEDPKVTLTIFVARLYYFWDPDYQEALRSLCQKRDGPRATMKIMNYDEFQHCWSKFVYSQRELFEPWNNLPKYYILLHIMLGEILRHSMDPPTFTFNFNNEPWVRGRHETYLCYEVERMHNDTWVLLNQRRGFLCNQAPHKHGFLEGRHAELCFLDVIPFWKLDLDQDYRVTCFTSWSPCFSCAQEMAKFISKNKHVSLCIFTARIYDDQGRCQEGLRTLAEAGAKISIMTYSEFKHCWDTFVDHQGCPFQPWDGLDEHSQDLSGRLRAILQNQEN
Outline: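 HeLa cells stably expressing Vif and A3G-eYFP, 700 cells/well, incubated overnight at 37 deg C, then exposed to compound overnight at 37 deg C. Inhibition of Vif-mediated degradation read as increased yellow fluorescence (Ex 488/Em 500-530) by laser-scanning cytometry.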

[8] = qHTS for Inhibitors of Cell Surface uPA Generation: Validation Assay (AID 493164); conditions: mouse cells, plasminogen activation; series mostly up to 38.3 µM
Outline: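 RAW 264.7 cells (4000/well) were plated overnight, then exposed for 18 h at 37 C, 5% CO2 to compounds in a 7-point 1:5 titration (2.45 nM–38.3 uM final). Intracellular ATP was read by ATP-Lite luminescence.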

[9] = target: Peptidyl-prolyl cis-trans isomerase NIMA-interacting 1 (Homo sapiens) (UniProt Q13526); experiment: qHTS Validation Assay to Find Inhibitors of Pin1 (AID 504536; active means well fitted inhibition curve with a large enough effect in the polarisation, with a control signal flat, not every such curve was filed as active; the % refers to the polarisation); conditions: Pin1 fluorescence polarization peptide binding assay; series mostly up to 57.5 µM
Sequence of Peptidyl-prolyl cis-trans isomerase NIMA-interacting 1 (Homo sapiens) (Q13526 whole entry, looked up): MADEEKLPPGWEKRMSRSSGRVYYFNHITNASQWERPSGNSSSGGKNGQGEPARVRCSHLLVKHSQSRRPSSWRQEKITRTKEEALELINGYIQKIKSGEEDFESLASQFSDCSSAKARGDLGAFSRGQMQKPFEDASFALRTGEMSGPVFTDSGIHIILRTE
Outline: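 Fluorescence polarization competition: compounds (titration) displace HiFluor-488-labeled Pin1-1b peptide from Pin1 (0.3 uM final) in pH 7.5 HEPES buffer with DTT, 10 min at room temperature; %Activity normalized to no-enzyme wells, curves fitted.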

[10] = target: Phosphoglycerate kinase, glycosomal (Trypanosoma brucei brucei) (UniProt P07378); experiment: qHTS Validation Assay to Find Inhibitors of Phosphoglycerate Kinase (AID 504547); conditions: enzymatic PGK inhibition, coupled luminescence read-out; series mostly up to 57.5 µM
Sequence of Phosphoglycerate kinase, glycosomal (Trypanosoma brucei brucei) (P07378 whole entry, looked up): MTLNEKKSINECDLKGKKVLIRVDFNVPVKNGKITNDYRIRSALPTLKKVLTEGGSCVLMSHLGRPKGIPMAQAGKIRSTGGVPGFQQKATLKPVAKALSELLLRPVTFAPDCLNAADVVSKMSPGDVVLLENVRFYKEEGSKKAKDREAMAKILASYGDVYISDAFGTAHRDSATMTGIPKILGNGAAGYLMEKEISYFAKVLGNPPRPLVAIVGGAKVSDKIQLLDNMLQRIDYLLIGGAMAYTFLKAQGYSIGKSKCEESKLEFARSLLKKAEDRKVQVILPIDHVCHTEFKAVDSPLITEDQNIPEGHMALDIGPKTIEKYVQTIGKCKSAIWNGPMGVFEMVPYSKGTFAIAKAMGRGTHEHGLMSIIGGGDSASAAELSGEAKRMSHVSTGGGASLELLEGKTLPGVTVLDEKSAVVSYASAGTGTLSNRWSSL
Outline: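 Inhibition of the enzyme is judged by a Kinase-Glo Plus luminescent signal following a one-hour incubation at room temperature. Because 1,3-BPG is unstable, it is made in situ by GAPDH at 100nM final; no-PGK wells define the baseline.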

[11] = target: phosphoglycerate mutase (Leishmania major) (UniProt Q4Q090); experiment: qHTS Validation Assay to Find Inhibitors of Phosphoglycerate Mutase (AID 504548); conditions: biochemical enzyme activity; Potency: inhibition qHTS; series mostly up to 57.5 µM
Sequence of phosphoglycerate mutase (Leishmania major) (Q4Q090 1-553): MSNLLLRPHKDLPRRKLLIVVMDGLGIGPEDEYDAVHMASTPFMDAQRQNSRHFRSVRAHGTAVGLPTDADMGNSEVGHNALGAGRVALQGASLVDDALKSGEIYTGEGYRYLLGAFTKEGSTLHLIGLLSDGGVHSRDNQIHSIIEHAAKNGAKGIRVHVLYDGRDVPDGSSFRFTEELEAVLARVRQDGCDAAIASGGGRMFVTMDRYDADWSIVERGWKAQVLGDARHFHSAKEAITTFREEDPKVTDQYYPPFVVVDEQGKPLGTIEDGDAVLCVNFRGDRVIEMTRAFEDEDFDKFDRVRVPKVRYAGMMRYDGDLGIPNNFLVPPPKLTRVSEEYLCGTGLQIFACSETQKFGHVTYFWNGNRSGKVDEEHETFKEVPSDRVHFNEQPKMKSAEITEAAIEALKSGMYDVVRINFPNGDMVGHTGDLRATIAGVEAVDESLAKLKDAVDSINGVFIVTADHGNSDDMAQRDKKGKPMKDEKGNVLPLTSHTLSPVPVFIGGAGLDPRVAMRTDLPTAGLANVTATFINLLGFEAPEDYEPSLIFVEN
Outline: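 Lm PGAM at 1.25 nM final with substrate in 100 mM TEA pH 7.6, 5 mM MgCl2, 0.01% Tween-20; 45 min at room temperature. Kinase-GloPlus added, 10 min, end-point luminescence read.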

[12] = qHTS for Inhibitors of ATXN expression: Validation of Cytotoxic Assay (AID 588349); conditions: cytotoxicity counter-screen for ATXN expression inhibitors, cell viability; series mostly up to 57.1 µM
Outline: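 HEK293 cells treated with titrated compound for 72 hr at 37 degrees C; viability read as intracellular ATP by CellTiter Glo luminescence.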

[13] = qHTS for Inhibitors of ATXN expression: Validation (AID 588378); conditions: cell-based ATXN2 expression reporter assay, luminescence; series mostly up to 57.1 µM; further: nearly all actives have a fitted effect of over 75% in size
Outline: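 HEK293 cells carrying ATXN2-firefly luciferase reporter, treated with compound 24 h at 37 °C. Viability read first by CellTiter-Fluor (405/525 nm), then reporter expression by Bright-Glo luminescence; controls were a known ATXN2 expression inhibitor and a luciferase inhibitor.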

[14] = Nrf2 qHTS screen for inhibitors: Validation (AID 493153; active means well fitted inhibition curve with a large enough effect in the main read-out, with a control signal flat, not every such curve was filed as active); conditions: A549 ARE-Fluc reporter, 18-24 h; Potency: luciferase luminescence; viability change: measured here: cytotoxicity max response; luciferase luminescence, at 46.1 µM (top of the series)
Outline: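 A549 cells carrying ARE-firefly luciferase reporter, 5000 cells/well in 5% FBS OPTI-MEM, treated with compound over a concentration series for 18-24 h at 37 C. Luciferase luminescence gave Nrf2 activity; CellTiter-Fluor fluorescence gave viability.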

[15] = target: Bile acid receptor (Homo sapiens) (UniProt Q96RI1); experiment: qHTS assay for small molecule antagonists of farnesoid X receptor signaling (AID 588526; calls by dose curve); conditions: HEK293T FXR-UAS-bla, beta-lactamase ratio, antagonist mode; series mostly up to 76.7 µM
Sequence of Bile acid receptor (Homo sapiens) (Q96RI1 whole entry, looked up): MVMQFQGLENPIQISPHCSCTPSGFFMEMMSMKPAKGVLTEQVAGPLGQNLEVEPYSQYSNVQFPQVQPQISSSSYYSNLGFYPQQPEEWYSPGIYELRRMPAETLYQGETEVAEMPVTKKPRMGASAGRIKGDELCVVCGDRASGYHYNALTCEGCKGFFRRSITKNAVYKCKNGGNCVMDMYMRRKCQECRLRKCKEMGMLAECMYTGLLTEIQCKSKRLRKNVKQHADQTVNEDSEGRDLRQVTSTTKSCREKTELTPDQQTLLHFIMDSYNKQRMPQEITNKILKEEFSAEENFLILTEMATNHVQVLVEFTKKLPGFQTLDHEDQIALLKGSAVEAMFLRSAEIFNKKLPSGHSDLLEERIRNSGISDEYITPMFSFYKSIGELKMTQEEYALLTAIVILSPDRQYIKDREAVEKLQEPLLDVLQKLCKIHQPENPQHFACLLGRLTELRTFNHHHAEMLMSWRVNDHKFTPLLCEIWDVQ
Outline: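 Beta-lactamase reporter antagonist mode: HEK293T FXR-UAS-bla cells, titrated compound, CDCA stimulation, 16 h 37 C, CCF4 dye 2 h RT. Data normalized to CDCA 50 uM and DMSO; Hill-fit IC50.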

[16] = target: Androgen receptor (Homo sapiens) (UniProt P10275); experiment: qHTS assay for small molecule agonists of androgen receptor signaling (AID 588515; active means well fitted curve in the direction sought with a large enough effect in the signal ratio, with a control signal flat; the % refers to the signal ratio); conditions: AR-UAS-bla HEK293, beta-lactamase ratio, agonist 16 h; stronger effect = higher value
Sequence of Androgen receptor (Homo sapiens) (P10275 whole entry, looked up): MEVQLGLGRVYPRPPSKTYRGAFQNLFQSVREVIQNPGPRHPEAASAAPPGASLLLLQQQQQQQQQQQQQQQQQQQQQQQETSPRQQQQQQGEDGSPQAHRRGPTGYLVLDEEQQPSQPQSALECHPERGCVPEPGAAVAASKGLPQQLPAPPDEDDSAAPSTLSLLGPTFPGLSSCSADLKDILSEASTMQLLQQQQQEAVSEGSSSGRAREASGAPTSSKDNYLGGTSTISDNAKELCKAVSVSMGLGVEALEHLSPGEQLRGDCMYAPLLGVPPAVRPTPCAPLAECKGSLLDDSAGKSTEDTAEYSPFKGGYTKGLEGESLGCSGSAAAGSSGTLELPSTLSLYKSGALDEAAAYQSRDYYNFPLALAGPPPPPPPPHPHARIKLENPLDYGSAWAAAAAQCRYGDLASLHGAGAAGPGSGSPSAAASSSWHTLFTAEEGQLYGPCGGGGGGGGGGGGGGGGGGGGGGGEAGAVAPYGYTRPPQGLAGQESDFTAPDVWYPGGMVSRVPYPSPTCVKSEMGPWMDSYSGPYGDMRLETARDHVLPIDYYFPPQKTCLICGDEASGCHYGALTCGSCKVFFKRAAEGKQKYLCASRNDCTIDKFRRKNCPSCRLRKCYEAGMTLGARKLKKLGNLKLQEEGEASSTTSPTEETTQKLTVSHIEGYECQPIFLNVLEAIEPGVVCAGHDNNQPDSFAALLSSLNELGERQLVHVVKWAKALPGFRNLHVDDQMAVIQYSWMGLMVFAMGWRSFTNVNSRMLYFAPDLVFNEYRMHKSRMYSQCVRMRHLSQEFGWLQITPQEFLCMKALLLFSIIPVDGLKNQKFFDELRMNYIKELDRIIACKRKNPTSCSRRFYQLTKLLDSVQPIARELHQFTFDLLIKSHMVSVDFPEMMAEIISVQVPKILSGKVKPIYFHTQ
Outline: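 EC50 and efficacy came from Hill fits of titrations (up to 92 uM) normalized to 30 nM R1881 as 100% and DMSO as 0%. Compound exposure was 16 h at 37 C on AR-UAS-bla HEK293 cells, with a 405/460/530 nm CCF4 fluorescence read.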

[17] = target: Androgen receptor (Homo sapiens) (UniProt P10275); experiment: qHTS assay for small molecule antagonists of androgen receptor signaling (AID 588516; active means well fitted curve in the direction sought with a large enough effect in the signal ratio, with a control signal flat, not every such curve was filed as active; the % refers to the signal ratio); conditions: AR-UAS-bla HEK293, beta-lactamase ratio, antagonist mode, 16 h; series mostly up to 76.8 µM
Outline: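 AR-UAS-bla GripTite HEK 293 cells (2000/well) treated with compound titrations plus 10 nM R1881 for 16 h at 37C. Beta-lactamase read by CCF4 FRET (460/530 nm); IC50 from Hill fits, normalized to R1881 and DMSO control wells.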

SMILES: C=C/C(C)=C/[C@@]1(C)SC(=O)C(C)=C1O
- activation [1]: 0.875% (inactive)
- Potency [2]: inactive
- Potency [3]: inactive

SMILES: Cc1c(N)c(=O)n(-c2ccccc2)n1C
- Potency [4]: inactive

SMILES: Nc1ccc(O)c([N+](=O)[O-])c1
- outcome [5]: inactive
- Potency [6]: inactive

SMILES: N[C@H](CCCP(=O)(O)O)C(=O)O
- Potency [7]: inactive

SMILES: CC1(C)[C@@H](O)CC[C@]2(C)[C@H]3C(=O)C=C4[C@@H]5C[C@@](C)(C(=O)O)CC[C@]5(C)CC[C@@]4(C)[C@]3(C)CC[C@@H]12
- Potency [4]: inactive

SMILES: NS(=O)(=O)C#Cc1ccccc1
- outcome [8]: inactive
- Potency [9]: inactive
- Potency [10]: inactive
- Potency [11]: inactive
- Potency [4]: inactive

SMILES: O=C1NC(=O)/C(=C/c2ccc(-c3ccc(F)cc3O)o2)S1
- outcome [8]: inactive
- Potency [9]: inactive
- Potency [10]: inactive
- Potency [11]: inactive
- Potency [4]: 44.7 µM (active)
- Potency [12]: inactive
- Potency [13]: inactive

SMILES: O=C(c1ccc(OCCCc2cnc[nH]2)cc1)C1CC1
- Potency [14]: inactive
- viability change [14]: -3.26%
- outcome [8]: inactive
- Potency [9]: inactive
- Potency [10]: inactive
- Potency [11]: inactive
- Potency [4]: inactive
- Potency [13]: inactive

SMILES: Nc1ccc(O)c(C(=O)O)c1
- Potency [4]: 39.8 µM (active) and 11.2 µM (active)
- outcome [5]: inactive
- Potency [6]: inactive
- outcome [15]: inactive

SMILES: CC(C)(C)NCC(O)COc1nsnc1N1CCOCC1 (stereo not given)
- Potency [2]: inactive
- Potency [3]: inactive

SMILES: CN(C)c1ccc(N=NS(=O)(=O)O)cc1
- activation [16]: -16.2% (inactive)
- outcome [17]: inactive

SMILES: COc1cc(/C=C/C(=O)CC(=O)/C=C/c2ccc(O)c(OC)c2)ccc1O
- Potency [4]: 12.6 µM (active)
- outcome [5]: inactive

SMILES: CCCCCC[C@@H](O)C/C=C\CCCCCCCC(=O)O
- Potency [4]: inactive

SMILES: Nc1nc2ccc([N+](=O)[O-])cc2s1
- activation [16]: -6.41% (inactive)

SMILES: Oc1c(Br)cc(Br)c2cccnc12
- Potency [4]: inactive

SMILES: O=C(O)c1cc(O)c(O)c(O)c1
- Potency [4]: inactive
- outcome [5]: inactive

SMILES: COc1cc(CNC(=O)CCCC/C=C/C(C)C)ccc1O
- Potency [7]: inactive
- outcome [5]: inactive
- Potency [6]: inactive
- outcome [15]: inactive

SMILES: S=c1[nH]c2ccccc2s1
- Potency [4]: inactive
- outcome [15]: inactive

SMILES: CNC(=O)[C@H]1O[C@@H](n2cnc3c(NCc4cccc(I)c4)ncnc32)[C@H](O)[C@@H]1O
- outcome [8]: inactive
- Potency [9]: inactive
- Potency [10]: inactive
- Potency [11]: inactive
- Potency [4]: inactive
- Potency [12]: inactive
- Potency [13]: inactive

SMILES: N.N.O=C(O)C1(C(=O)O)CCC1.[Pt]
- activation [1]: -0.5% (inactive)
- Potency [2]: inactive
- Potency [3]: inactive
- Potency [4]: 28.2 µM (active)
- Potency [12]: inactive
- Potency [13]: inactive

SMILES: O=C1NC(=O)/C(=C/c2ccc3nccnc3c2)S1
- outcome [8]: inactive
- Potency [9]: inactive
- Potency [10]: inactive
- Potency [11]: inactive
- Potency [13]: inactive

SMILES: CC[C@@H](C)[C@H]1O[C@]2(CC[C@@H]1C)C[C@@H]1C[C@@H](C/C=C(\C)[C@@H](O[C@H]3C[C@H](OC)[C@@H](O[C@H]4C[C@H](OC)[C@@H](O)[C@H](C)O4)[C@H](C)O3)[C@@H](C)/C=C/C=C3\CO[C@@H]4[C@H](O)C(C)=C[C@@H](C(=O)O1)[C@]34O)O2
- Potency [2]: inactive

SMILES: CC(C(=O)O)c1ccc(C(=O)c2cccs2)cc1 (stereo not given)
- Potency [4]: inactive

SMILES: CN(C)c1ccc(C(=C2C=CC(=[N+](C)C)C=C2)c2ccccc2)cc1
- Potency [4]: 50.1 µM (active)
